# Source: PubChem BioAssay (NCATS)
# Records with an inconclusive call do not appear. Active and inactive are the calls of the source. Calls come from the whole dose curve; as a rule, active = well fitted cell-killing curve with a large enough effect; inconclusive = small, poorly fitted or top-dose-only effect; inactive = flat fitted curve, though single readings scatter.
# Experiment: Cellular viability qHTS for adrenocortical cancer (ACC) cell line NCI-H295R (AID 1963990); note: nearly all actives have a fitted effect of over 60% in size
# Conditions: CellTiter-Glo ATP luminescence, 48 h; series mostly up to 46.1 µM; activity change, negative = viability loss: at the top concentration
# Excerpt: PI: Naris Nilubol, MD Surgical Oncology Program, National Cancer Institute (NCI) National Institute of Health (NIH), Bethesda, Maryland Adrenocortical cancer (ACC) is a rare malignancy with poor survival outcomes and few treatment options. Currently, mitotane is the only FDA-approved therapy for ACC. Although adjuvant radiation therapy is rarely utilized, it has the potential to improve survival in select cases. Through a quantitative high-throughput drug screen (qHTS), we identified auranofin (AF), a thioredoxin reductase (TXNRD) inhibitor, as a promising candidate drug. This study aims to evaluate whether AF can enhance the efficacy of radiation therapy in the treatment of ACC. Two human ACC cell lines, SW-13 and NCI-H295R, were screened using the National Center for Advancing Translational Sciences (NCATS) Pharmaceutical Collection (NPC) and the Mechanism Interrogation PlatE (MIPE) library (~4,991 compounds). CellTiter-Glo (Cat # G7570, Promega, Madison, WI) was utilized to measure cell viability. Described herein are the results of the corresponding viability assay.
# PROTOCOL TABLE (as described by Inglese J, Shamu CE and Guy RK. 2007) SEQUENCE No. (e.g., 1, 2, 3, etc.); […] (e.g., Cells, Incubation, Reagent, etc.); VALUE; DESCRIPTION. 1; Cells; 5 uL; white, solid-bottom, 1536-well tissue-culture treated plates. 2; Time; overnight culture at 37C with 5% CO2. 3; Compounds and control; 23 nL; Kalypsis pin tool (Wako USA) equipped with a 1536-well pin head to transfer to the assay plates. 4; Time; 48 hours; 37C with 5% CO2. 5; Reagent; 4 uL; CellTiter-Glo luminescent substrate mix. 6; Time; 20 min at room temperature. 7; Detection; Luminescence; ViewLux plate reader NOTES (numbers refer to Sequence numbers above) 1. NCI-H295R cells were harvested from a T175 flask and resuspended in ITS-supplemented DMEM serum-free medium at a concentration of 300 000 cells/mL. Then 5 uL of resuspended cells were dispensed into each well of white, solid-bottom, 1536-well tissue-culture-treated plates using a multidrop combi dispenser. The plates were covered with stainless steel gasket lids. 2-3. The plates were cultured overnight at 37C with 5% CO2. Twenty-three nL of compounds (eight selected concentrations from the NPC / MIPE) or positive control (10 mM stock of bortezomib) in DMSO was transferred to each well of the assay plate using a pin tool (Kalypsys, San Diego, CA, USA). The final concentration of the compounds in the 5 uL assay volume ranged from 0.5 nM to 46 uM. 4-6. After 48 hours of incubation at 37C and 5% CO2, 4 uL of CellTilter-Glo luminescent substrate mix (Promega, Madison, WI, USA) was added to each well. Then the plates were incubated for 20 minutes at room temperature. 7. After incubation, luminescence was measured using a ViewLux plate reader (PerkinElmer, Waltham, MA, USA) with a clear filter was used to measure the number of metabolically competent cells. To determine compound activity in the qHTS assay, the titration-response data for each sample was plotted and modeled by a four-parameter logistic fit yielding IC50 and efficacy (maximal response) values. Raw plate reads for each titration point were normalized relative to positive control ([…], 100% inhibition) and DMSO-only wells (basal, 0%). REFERENCES: Inglese J, Shamu CE and Guy RK, Reporting data from high throughput screening of small molecule libraries, Nature Chemical Biology, 2007, 3(8): 438-441. doi.org/10.1038/nchembio0807-438.
SMILES,"activity change, negative = viability loss",Potency
C[C@@H]1O[C@@H](OC[C@H]2O[C@@H](Oc3c(-c4ccc(O)c(O)c4)oc4cc(O)cc(O)c4c3=O)[C@H](O)[C@@H](O)[C@@H]2O)[C@H](O)[C@H](O)[C@H]1O,1.81% (inactive),
C=CC(=O)Nc1cccc(Nc2nc(Nc3ccc(NC4CN(CCF)C4)cc3OC)ncc2C(F)(F)F)c1,,8.91 µM (active)
CCC(C(=O)OCCOCCN(CC)CC)c1ccccc1 (stereo not given),-8.78% (inactive),
C[C@H]1C[C@@H]2[C@H]([C@@H](O)C[C@@]3(C)[C@H]2CC[C@]3(O)C(=O)CO)[C@@]2(C)C=CC(=O)C=C12,,inactive
COc1cccc(-c2cc(=O)c3ccccc3o2)c1N,-3.75% (inactive),
C=C[C@H]1CN2CC[C@H]1C[C@@H]2[C@@H](O)c1ccnc2ccc(OC)cc12,6.47% (inactive),
O=C(Nc1cccnc1)N1CCC(Cc2cccc(Oc3ccc(C(F)(F)F)cn3)c2)CC1,,17.8 µM (active)
O=C(NCCO[N+](=O)[O-])c1cccnc1,,inactive
CNC1(C)C2CCC(C2)C1(C)C (stereo not given),-9.67% (inactive),
C/C=C1\NC(=O)[C@H]2CSSCC/C=C\[C@H](CC(=O)N[C@H](C(C)C)C(=O)N2)OC(=O)[C@H](C(C)C)NC1=O,,0.0631 µM (active)
C[C@H]1c2cccc(O)c2C(O)=C2C(=O)[C@]3(O)C(O)=C(C(N)=O)C(=O)[C@@H](N(C)C)[C@@H]3[C@@H](O)[C@@H]21,,inactive
COc1ccc(-c2ccc3ncc4c(c3c2)n(-c2ccc(N3CCNCC3)c(C(F)(F)F)c2)c(=O)n4C)cn1,,0.126 µM (active)
Nc1ccc(O)c(C(=O)O)c1,-5.53% (inactive),
CC1CCc2c(N3CCC(O)CC3)c(F)cc3c(=O)c(C(=O)O)cn1c23 (stereo not given),3.19% (inactive),
CC[C@@H](C)Nc1cc(C(=O)NC2CC3CCC(C2)N3c2ccc(C(=O)C3CC3)cn2)c(C)cc1C(N)=O (stereo not given in full),,0.355 µM (active)
CCCCCCCCc1ccc(CCC(N)(CO)CO)cc1,,7.08 µM (active)
O=C(NO)c1ccc(C2=Nc3ccccc3Oc3ccccc32)cc1,,5.01 µM (active)
COc1nc(-c2ccc3c(c2)OCO3)n(-c2ccc(NC(=O)CSc3ccccc3)cc2)n1,-0.108% (inactive),
CC(=O)c1cnc2ccc(-c3cc(Cl)c(O)c(Cl)c3)nc2c1NC1CCC(CN(C)C)CC1 (stereo not given),,0.212 µM (active)
COc1ccc(S(=O)(=O)Nc2nnc(CC(C)C)s2)cc1,-6.9% (inactive),

SMILES,"activity change, negative = viability loss",Potency
O=C(O)c1ccccc1C(=O)Nc1ccc(S(=O)(=O)Nc2nccs2)cc1,-17.4% (inactive),
O=C(O)CCC(=O)OC[C@@H](NC(=O)C(Cl)Cl)[C@H](O)c1ccc([N+](=O)[O-])cc1,-11% (inactive),
O=C1CN2Cc3c(ccc(Cl)c3Cl)N=C2N1,-28.7% (inactive),
O=c1c(O)c(-c2ccc(O)c(O)c2)oc2cc(O)cc(O)c12,5.34% (inactive),
COc1ccc(C(Cl)=C(c2ccc(OC)cc2)c2ccc(OC)cc2)cc1,-6.96% (inactive),
CC(C)N(CCCNC(=O)Nc1ccc(C(C)(C)C)cc1)C[C@H]1O[C@@H](n2ccc3c(N)ncnc32)[C@H](O)[C@@H]1O,4.66% (inactive),
O=C(NO)c1cnc(N2C[C@H]3C[C@@H]2CN3c2cc(C(F)(F)F)ccn2)nc1,,2.82 µM (active)
COc1cc(N2CCN(C(C)=O)CC2)ccc1Nc1ncc(Cl)c(Nc2ccc(N3CCN(C(C)=O)CC3)cc2OC)n1,,12.6 µM (active)
COc1cc(NS(=O)(=O)c2ccc(N)cc2)ncn1,-9.95% (inactive),
COc1ccc2cc([C@H](C)C(=O)O)ccc2c1,,inactive
C=CCn1c(=O)n([C@@H]2O[C@H](CO)[C@@H](O)[C@H]2O)c2nc(N)[nH]c(=O)c21,-9.07% (inactive),
CC[N+](CC)(CCNC(=O)C(=O)NCC[N+](CC)(CC)Cc1ccccc1Cl)Cc1ccccc1Cl,1.77% (inactive),
CO[C@H]1C[C@@H]2CC[C@@H](C)[C@@](O)(O2)C(=O)C(=O)N2CCCC[C@@H]2C(=O)O[C@H]([C@@H](C)C[C@@H]2CC[C@H](O)[C@H](OC)C2)CC(=O)[C@H](C)C=C(C)[C@@H](O)[C@@H](OC)C(=O)[C@H](C)C[C@H](C)C=CC=CC=C1C,,28.2 µM (active)
O=C1c2ccccc2S(=O)(=O)N1CCCCN1CCN(c2ncccn2)CC1,0.703% (inactive),
Cc1ncc([N+](=O)[O-])n1C,-1.09% (inactive),
O=C(O)Cc1sc(-c2ccccc2)nc1-c1ccc(Cl)cc1,-1.18% (inactive),
COc1ccccc1[C@H](c1cccc2ccccc12)[C@@](C)(C#N)C(=O)N1CCC(c2cccc(C(F)(F)F)c2)CC1,-14.8% (inactive),
CC(C)OC(=O)C(C(=O)OC(C)C)=C1SC=CS1,-16.5% (inactive),
CC(C)C1CCC(C(=O)N[C@H](Cc2ccccc2)C(=O)O)CC1 (stereo not given in full),,inactive
C[C@H](CCC(=O)O)[C@H]1CCC2C3C[C@H](O)[C@@H]4C[C@H](O)CC[C@]4(C)C3CC[C@@]21C (stereo not given in full),22.3% (inactive),
